Measurements reported in PubChem BioAssay (NCATS).
Values joined by “and” are separate entries in the source; they are usually repeats but may differ in a detail not shown here. Equal values may be shown once. Results filed as inconclusive are left out. Where a call stands in place of a potency, no number is given. Active and inactive are the calls of the source. Calls follow the shape of the dose curve; as a rule, active = well fitted inhibition curve with a large enough effect; inconclusive = small, poorly fitted or top-dose-only effect; inactive = flat fitted curve, though single readings scatter.

tested on: HaCat; test: Cytotoxic Profiling of Annotated Libraries Using Quantitative High-Throughput Screening (AID 1296008); settings: Five cell lines viability, CellTiter-Glo ATP luminescence, 48-72 h; max response: hits give low values; also: nearly all actives have a fitted effect of over 60% in size
In short: (§1)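 Cytotoxicity was measured as CellTiter-Glo ATP luminescence, read after 10 min at room temperature. Compound treatment of the cells lasted 48 or 72 hr at 37 degrees Celsius in a qHTS format.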
Potency is read from the fitted curve at half-maximal effect.

| Compound | outcome |
| --- | --- |
| CC(C)(O)c1ccn2c(-c3ccc(F)c(-c4ccc(F)cc4C#N)c3)cnc2c1F | inactive |
| CC(C)C[C@@H](C(=O)N[C@@H](Cc1ccc(OCc2ccccc2)cc1)C(=O)NC(C)(C)C)N(C)Cc1ccc(C(C)(C)C)cc1 | inactive |
| COc1ccccc1OCCNCC(O)CCOc1cccc2[nH]c3ccccc3c12 (stereo not given) | inactive |
| COC(=O)CC(O)CC(O)/C=C/c1c(C)ccc2c1C(OC(C)=O)CC(C)C2 (stereo not given) | inactive |
| Cc1cc(C(=O)Cn2cc(C#N)ccc2=O)c(C)n1Cc1ccccc1 | inactive |
| CCC(C)C(=O)O[C@H]1[C@H](O)[C@@]2(COC(C)=O)C(CC1(C)C)C1=CCC3[C@@]4(C)CC[C@H](O[C@@H]5O[C@H](C(=O)O)[C@@H](O)[C@H](O)[C@H]5O)[C@@](C)(CO)C4CC[C@@]3(C)[C@]1(C)C[C@@H]2O (stereo not given in full) | inactive |
| O=C1COC2(CCN(S(=O)(=O)c3ccc(-c4ccc5cccnc5c4)cc3)CC2)CN1C1CC1 | inactive |
| Cc1nnc(-c2ccc(-c3ccc(C(=O)Nc4ccc(O)c(N5CCN(C)CC5)c4)cc3)c(C)c2)o1 | inactive |
| Cc1cc(C)cc(-c2cnc3cc(Cl)c(-c4cccc(O)c4)cc3c2OCCCN)c1 | inactive |
| COc1cc2c(cc1-c1c(C)noc1C)ncc1[nH]c(=O)n(C(C)c3ccccn3)c12 (stereo not given) | inactive |
| O[C@@](Cc1ncc(CC2(C(F)(F)F)CC2)[nH]1)(c1ccc(-n2cccn2)cc1)C(F)(F)F | inactive |
| C[C@]12CC[C@@H]3c4ccc(O)c(O)c4CC[C@H]3[C@@H]1CCC2=O | inactive |
| O=C(NCc1nc2ccccc2c(=O)n1-c1ccc(F)cc1)Nc1ccc(Cl)c(C(F)(F)F)c1 | inactive |
| CCN(CC)CCCS(=O)(=O)N[C@H](CCc1ccccc1)c1nc(Cc2ccc(Br)cc2)no1 | inactive |
| C=C1C(=O)OC2CC(C)C(CCC(C)=O)=CCC12 (stereo not given) | inactive |
| CCCCCCCOc1cc2c(cc1/C(C)=C/c1ccc(C(=O)O)cc1)C(C)(C)CCS2(=O)=O | inactive |
| CCOC(=O)c1ccc(OCCC2CCN(c3ccc(C)nn3)CC2)cc1 | inactive |
| Cc1c(Cl)cccc1S(=O)(=O)Nc1nc(NCCc2ccccc2)nc2c1CN(Cc1ccccc1)CC2 | inactive |
| O=C(O)CSc1cc(NS(=O)(=O)c2ccc(Br)cc2)c2ccccc2c1O | inactive |

tested on: KB-3-1; test: as above; settings: Five cell lines viability, CellTiter-Glo ATP luminescence, 48-72 h; max response: hits give low values
In short: as §1

| Compound | max response | Potency | outcome |
| --- | --- | --- | --- |
| COc1cccc(NCCC2(c3ccccc3)CC(C)(C)OC(C)(C)C2)c1 | -14.2% (inactive) |  |  |
| CNc1cccc(CCOc2ccc3c(c2)CN(CC(F)(F)F)C(=O)[C@H](CC(=O)O)C3)n1 | -2.45% (inactive) |  |  |
| CC(C)=CCC[C@](C)(O[C@@H]1O[C@H](CO[C@@H]2OC[C@@H](O)[C@H](O)[C@H]2O)[C@@H](O)[C@H](O)[C@H]1O)[C@H]1CC[C@]2(C)[C@@H]1[C@H](O)C[C@@H]1[C@@]3(C)CC[C@H](O[C@@H]4O[C@H](CO)[C@@H](O)[C@H](O)[C@H]4O)C(C)(C)[C@@H]3CC[C@]12C | 5.08% (inactive) |  |  |
| Cc1c(C(=O)Nc2ccc(N3CCC(N4CCOCC4)CC3)c(C#N)c2)cnn1-c1ccc(Cl)cc1 |  | 1460 nM (active) |  |
| CC(C)=CCC/C(C)=C/COCC1OC(n2ccc(=O)[nH]c2=O)C(O)C1O (stereo not given) | 7.71% (inactive) |  |  |
| O=C(CNC(=O)c1cccc(C(F)(F)F)c1)N[C@@H]1CCN(Cc2ccc(Cl)cc2)C1 | -17% (inactive) |  |  |
| O=C(c1c(F)ccc(NS(=O)(=O)N2CC[C@@H](F)C2)c1F)c1c[nH]c2ncc(-c3cnc(C4CC4)nc3)cc12 | -23.7% (inactive) |  |  |
| CC(=O)O[C@@]12CO[C@@H]1C[C@H](O)[C@@]1(C)C(=O)[C@H](O)C3=C(C)[C@@H](OC(=O)[C@H](O)[C@@H](NC(=O)OC(C)(C)C)c4ccccc4)C[C@@](O)([C@@H](OC(=O)c4ccccc4)C12)C3(C)C (stereo not given in full) |  | 3.6 nM (active) |  |
| CCCC(Nc1nc(-c2ccc(NC(=O)NCC)c(OC)c2)ncc1C)c1cccnc1 (stereo not given) |  | 146 nM (active) |  |
| CCCSc1nc(N[C@@H]2C[C@H]2c2ccc(F)c(F)c2)c2nnn([C@@H]3C[C@H](OCCO)[C@@H](O)[C@H]3O)c2n1 | -26.6% (inactive) |  |  |
| O=C(Nc1cccc2cccnc12)c1ccc(N2C(=O)[C@@H]3C4C=CC(C4)[C@@H]3C2=O)cc1 | -2.67% (inactive) |  |  |
| COc1ccc(CCCN2CCC(COC(c3ccccc3)c3ccccc3)CC2)cc1 | -17.2% (inactive) |  |  |
| COc1ccc2nc3n[nH]c(C)c3c(NCCOCCO)c2c1 | 2.11% (inactive) |  |  |
| CNc1nc(Nc2ccc(C(=O)N3CCOCC3)cc2OC)nc2[nH]cc(Cl)c12 |  | 10300 nM (active) |  |
| Cn1ncc2cc(-c3cnc(N)c(Cl)c3N3CCC4(CCNC4=O)CC3)ccc21 |  |  | inactive |
| CCCCc1c(-c2ccc(OC)cc2)[nH]c2nccnc12 | 2.93% (inactive) |  |  |
| COc1ccnc(CS(=O)c2nc3cc(OC(F)F)ccc3[nH]2)c1OC (stereo not given) | -2.25% (inactive) and -1.6% (inactive) |  |  |
| OC[C@H]1O[C@@H](OC/C=C/c2ccc(O)cc2)[C@H](O)[C@@H](O)[C@@H]1O | -4.8% (inactive) |  |  |
| Cc1c(NC(=O)OCC2COCCN2)cn2ncnc(Nc3ccc4c(cnn4Cc4cccc(F)c4)c3)c12 (stereo not given) | -18.9% (inactive) |  |  |
| Nc1nccc(-c2c(-c3ccc(F)cc3)ncn2C2CCCCC2)n1 | -18.1% (inactive) |  |  |
| Cc1cc(C)c2c(c1)C(N(Cc1cc(C(F)(F)F)cc(C(F)(F)F)c1)c1nnn(C)n1)CCCN2CC1CCC(C(=O)O)CC1 (stereo not given) |  | 14600 nM (active) |  |
